Measurements taken from PubChem BioAssay (NCATS).
“And” between values parts separate entries of the source, which are not always exact repeats. Identical values can stand only once. Results filed as inconclusive are left out. A number with no mark means an inactive call. The source made the active and inactive calls. Calls come from the whole dose curve; as a rule, active = well fitted curve in the direction sought with a large enough effect; inconclusive = small, poorly fitted or top-dose-only effect, or another doubt; inactive = no such curve, though single readings can be large; an effect the other way counts as inactive or inconclusive.

Key:
[1] = Viability qHTS for spleen associated tyrosine kinase inhibitor (SYKi) naive MV4-11 cells (AID 1963823); note: nearly all actives have a fitted effect of over 40% in size
Summary of the method: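 Read-out: CellTiter-Glo luminescence. Exposure: 72 hr, 37 C, 5% CO2, 95% humidity. Cells: MV4-11 without SYK inhibitor history, 500/well, qHTS format.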

[2] = Viability qHTS for spleen associated tyrosine kinase inhibitor (SYKi) drug resistant MV4-11 cells (AID 1963824); note: nearly all actives have a fitted effect of over 35% in size
Summary of the method: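 CellTiter-Glo luminescence, read 10 min after reagent addition, reports viability after a 72 hr compound exposure. Cells are an MV4-11 line made resistant to SYK inhibition, seeded at 500 per well onto compound-containing plates.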

[3] = Cellular viability qHTS for adrenocortical cancer (ACC) cell line SW-13 (AID 1963989); conditions: SW-13 ACC cells viability, CellTiter-Glo, 48 h; activity (max response): hits give low values; note: nearly all actives have a fitted effect of over 65% in size;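 for activity (max response): cells grown in serum-free medium with ITS supplement; % is set by controls: 0 for no effect and ±100 for the full control effect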
Summary of the method: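 Here, serum-free SW-13 cultures were dosed up to 46 uM. Following 48 h, ATP-dependent luminescence (CellTiter-Glo) reported viable cells, and logistic modeling produced IC50 values.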

[4] = Cellular viability qHTS for adrenocortical cancer (ACC) cell line NCI-H295R (AID 1963990); note: nearly all actives have a fitted effect of over 60% in size
Summary of the method: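 Viability of NCI-H295R after 48 h of treatment (final up to 46 uM) measured through cellular ATP luminescence.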
Potency is the fitted concentration of half-maximal effect.

| Structure (SMILES) | Potency [1] | Potency [2] | Potency [3] | Potency [4] | activity (max response) [3] [%] |
| --- | --- | --- | --- | --- | --- |
| O=C(NO)c1cnc(NC2(c3ccccc3)CC2)nc1 | 5.25 µM (active) | 4.17 µM (active) | 10 µM (active) | 3.98 µM (active) |  |
| OC[C@@H](O)[C@@H](O[C@@H]1O[C@H](CO)[C@H](O)[C@H](O)[C@H]1O)[C@H](O)[C@@H](O)CO | inactive | inactive |  | inactive | 1.27 |
| COC(=O)/C=C(/C)N | 16.8 µM (active) | inactive |  | inactive | 13.3 |
| Cc1cnc(NS(=O)(=O)c2ccc(N)cc2)nc1 | inactive | inactive |  | inactive | 9.12 |
| NC(=O)C1(N2CCCCC2)CCN(CCCN2c3ccccc3CCc3ccc(Cl)cc32)CC1 | 8.41 µM (active) | 8.41 µM (active) | 20.6 µM (active) | 2.91 µM (active) |  |
| NS(=O)(=O)c1cc(-c2nn[nH]n2)c(NCc2cccs2)cc1Cl | inactive | inactive |  | inactive | 11.4 |
| c1cn2cc(-c3ccc4cn[nH]c4c3)nc(Nc3ccc(N4CCOCC4)cc3)c2n1 | 0.651 µM (active) | 820 nM (active) and 1.32 µM (active) |  | inactive | 2.68 |
| CCNC(=O)Nc1ncc(-c2cc(-c3c(C)cc(OC)cc3C)nc(-c3cnccn3)n2)s1 | inactive | inactive |  | inactive | -7.82 |
| N#Cc1cc2cc(CN3CCC(Nc4ncnc5sc(CC(F)(F)F)cc45)CC3)c(O)cc2n1Cc1cn[nH]c1 | 0.742 µM (active) | 1.32 µM (active) | 14.1 µM (active) | 8.91 µM (active) |  |
